Measurements published in the supplement of paper PMC10849652.
Of roughly 8,800 targets only a part is listed; those with a hit were picked by preference. About 0.5% of all pairs of compound and target were hits.

The targets below were run with CC1=C(C=C(C=C1)NC(=O)C2=CC(=CC=C2)C(C)(C)C#N)NC3=CC4=C(C=C3)N=CN(C4=O)C (assay: log2 fold change, soluble protein after heating vs DMSO (PISA); higher = thermal stabilisation; K562 lysate, 10 uM; active = over 0.2 and 3.5 SD of the protein, either way, in both replicates (recomputed)).
Procedure, shortened: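 K562 pellets were dounce-homogenised in PBS pH 7.4 containing 1 mM MgCl2, and the crude extract, at 1 mg/mL protein, was exposed to 10 μM compound for 30 min. Aliquots were heated for 3 min across 48°C-58°C, pooled, brought to 0.5% NP-40 at 4°C and spun at 21,000xg for 90 min, with the supernatant taken as soluble protein. TMTpro 16plex LC-MS/MS with equalised channel sums quantified that protein. Values are log-two fold changes in thermal stability relative to solvent controls, taken from duplicates.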

UniProt Q8TDD1, sequence (Q8TDD1 whole entry, looked up): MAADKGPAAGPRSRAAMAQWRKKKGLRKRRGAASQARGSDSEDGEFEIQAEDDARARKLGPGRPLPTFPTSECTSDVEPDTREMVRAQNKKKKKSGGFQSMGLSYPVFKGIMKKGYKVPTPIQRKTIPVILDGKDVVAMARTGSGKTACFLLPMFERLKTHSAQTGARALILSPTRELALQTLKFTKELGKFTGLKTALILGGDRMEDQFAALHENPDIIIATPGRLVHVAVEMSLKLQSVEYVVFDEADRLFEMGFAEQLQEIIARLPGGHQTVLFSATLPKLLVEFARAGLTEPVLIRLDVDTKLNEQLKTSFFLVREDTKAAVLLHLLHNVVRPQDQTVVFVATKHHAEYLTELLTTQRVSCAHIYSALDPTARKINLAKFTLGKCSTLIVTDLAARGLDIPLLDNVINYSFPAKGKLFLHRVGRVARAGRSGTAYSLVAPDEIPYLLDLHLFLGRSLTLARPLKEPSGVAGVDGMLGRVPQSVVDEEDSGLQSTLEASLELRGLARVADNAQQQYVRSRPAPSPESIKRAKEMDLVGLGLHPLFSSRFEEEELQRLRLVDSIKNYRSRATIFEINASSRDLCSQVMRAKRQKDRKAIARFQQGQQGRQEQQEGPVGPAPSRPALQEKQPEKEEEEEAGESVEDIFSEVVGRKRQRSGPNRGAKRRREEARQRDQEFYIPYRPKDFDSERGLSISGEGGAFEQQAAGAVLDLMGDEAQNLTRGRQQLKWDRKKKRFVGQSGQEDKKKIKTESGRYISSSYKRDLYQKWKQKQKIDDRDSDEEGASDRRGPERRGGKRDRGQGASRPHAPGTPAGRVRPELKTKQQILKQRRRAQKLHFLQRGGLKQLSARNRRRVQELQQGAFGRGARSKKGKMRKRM
UniProt P68400, sequence (P68400 whole entry, looked up): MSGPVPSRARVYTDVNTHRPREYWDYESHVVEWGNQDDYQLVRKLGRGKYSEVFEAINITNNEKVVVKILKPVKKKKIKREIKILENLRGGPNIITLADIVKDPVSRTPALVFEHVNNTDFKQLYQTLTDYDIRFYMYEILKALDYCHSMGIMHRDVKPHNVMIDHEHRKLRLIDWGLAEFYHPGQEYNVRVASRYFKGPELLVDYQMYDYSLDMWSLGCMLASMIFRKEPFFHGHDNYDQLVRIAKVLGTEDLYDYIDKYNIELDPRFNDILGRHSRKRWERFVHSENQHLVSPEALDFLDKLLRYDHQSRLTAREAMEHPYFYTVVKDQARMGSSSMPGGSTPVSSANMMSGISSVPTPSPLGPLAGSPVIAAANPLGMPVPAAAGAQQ
UniProt P61024, sequence (P61024 whole entry, looked up): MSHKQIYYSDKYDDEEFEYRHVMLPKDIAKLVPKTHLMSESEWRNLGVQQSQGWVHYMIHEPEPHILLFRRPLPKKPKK
UniProt Q8NF50, sequence (Q8NF50 whole entry, looked up): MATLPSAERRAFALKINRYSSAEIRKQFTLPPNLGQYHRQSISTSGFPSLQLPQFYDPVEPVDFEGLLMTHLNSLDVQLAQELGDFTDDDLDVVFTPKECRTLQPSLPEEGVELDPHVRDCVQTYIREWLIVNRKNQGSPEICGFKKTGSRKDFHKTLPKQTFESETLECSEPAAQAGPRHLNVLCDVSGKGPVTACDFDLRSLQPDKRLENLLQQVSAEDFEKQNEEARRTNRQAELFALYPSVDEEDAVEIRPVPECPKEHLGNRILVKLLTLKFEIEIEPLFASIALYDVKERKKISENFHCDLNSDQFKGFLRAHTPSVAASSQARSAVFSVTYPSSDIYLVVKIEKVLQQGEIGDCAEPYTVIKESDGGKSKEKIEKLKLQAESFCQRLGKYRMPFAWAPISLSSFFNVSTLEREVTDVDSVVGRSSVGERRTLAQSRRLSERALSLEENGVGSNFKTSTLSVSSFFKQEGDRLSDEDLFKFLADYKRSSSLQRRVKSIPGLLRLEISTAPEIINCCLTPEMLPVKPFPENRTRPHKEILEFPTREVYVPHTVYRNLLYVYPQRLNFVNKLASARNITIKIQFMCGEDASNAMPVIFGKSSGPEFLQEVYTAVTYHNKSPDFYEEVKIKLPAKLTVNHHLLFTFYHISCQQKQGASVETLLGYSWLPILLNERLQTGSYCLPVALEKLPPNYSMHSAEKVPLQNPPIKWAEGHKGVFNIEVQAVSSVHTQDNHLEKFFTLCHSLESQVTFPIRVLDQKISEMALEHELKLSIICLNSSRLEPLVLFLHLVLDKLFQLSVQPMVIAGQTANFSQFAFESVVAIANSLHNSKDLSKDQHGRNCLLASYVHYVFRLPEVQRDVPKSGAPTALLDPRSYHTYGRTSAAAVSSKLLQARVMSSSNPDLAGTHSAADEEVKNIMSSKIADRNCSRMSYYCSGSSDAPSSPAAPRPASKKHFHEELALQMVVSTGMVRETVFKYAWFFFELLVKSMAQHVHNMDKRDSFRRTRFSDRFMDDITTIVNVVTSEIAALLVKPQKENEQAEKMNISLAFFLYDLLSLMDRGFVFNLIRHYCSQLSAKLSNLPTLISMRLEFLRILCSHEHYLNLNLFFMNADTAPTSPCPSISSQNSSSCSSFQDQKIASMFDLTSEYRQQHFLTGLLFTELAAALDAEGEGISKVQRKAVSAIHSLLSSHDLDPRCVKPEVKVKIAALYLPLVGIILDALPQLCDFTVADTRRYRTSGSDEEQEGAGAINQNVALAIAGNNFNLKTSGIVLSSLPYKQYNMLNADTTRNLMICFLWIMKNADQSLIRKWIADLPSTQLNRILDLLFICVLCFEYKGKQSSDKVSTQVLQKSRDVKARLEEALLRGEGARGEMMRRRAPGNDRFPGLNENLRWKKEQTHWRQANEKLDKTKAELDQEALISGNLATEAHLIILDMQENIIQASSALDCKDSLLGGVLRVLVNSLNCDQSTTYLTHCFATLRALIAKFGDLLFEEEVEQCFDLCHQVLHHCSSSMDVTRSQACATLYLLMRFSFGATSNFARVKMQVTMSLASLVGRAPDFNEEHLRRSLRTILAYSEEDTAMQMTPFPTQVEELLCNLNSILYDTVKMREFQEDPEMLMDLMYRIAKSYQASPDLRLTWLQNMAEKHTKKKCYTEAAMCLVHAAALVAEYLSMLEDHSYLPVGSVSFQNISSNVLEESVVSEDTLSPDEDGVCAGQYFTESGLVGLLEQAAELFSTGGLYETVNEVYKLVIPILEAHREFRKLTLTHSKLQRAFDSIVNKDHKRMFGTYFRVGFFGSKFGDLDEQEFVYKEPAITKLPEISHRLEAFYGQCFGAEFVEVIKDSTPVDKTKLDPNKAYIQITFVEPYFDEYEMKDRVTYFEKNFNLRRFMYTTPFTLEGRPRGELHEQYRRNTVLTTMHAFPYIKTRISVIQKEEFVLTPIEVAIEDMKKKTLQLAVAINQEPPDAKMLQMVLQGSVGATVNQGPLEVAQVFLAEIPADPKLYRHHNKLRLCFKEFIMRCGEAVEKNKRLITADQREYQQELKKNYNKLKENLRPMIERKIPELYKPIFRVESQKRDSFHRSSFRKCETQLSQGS
UniProt O75208, sequence (O75208 whole entry, looked up): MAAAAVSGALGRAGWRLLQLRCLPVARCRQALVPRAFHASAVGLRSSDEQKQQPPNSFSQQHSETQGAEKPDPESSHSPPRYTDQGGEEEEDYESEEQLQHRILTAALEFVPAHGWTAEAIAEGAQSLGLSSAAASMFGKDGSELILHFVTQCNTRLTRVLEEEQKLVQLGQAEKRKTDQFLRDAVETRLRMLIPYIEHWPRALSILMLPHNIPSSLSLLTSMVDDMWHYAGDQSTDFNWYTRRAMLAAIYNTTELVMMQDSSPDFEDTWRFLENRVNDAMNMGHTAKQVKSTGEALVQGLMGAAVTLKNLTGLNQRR
UniProt Q5EBM0, sequence (Q5EBM0 whole entry, looked up): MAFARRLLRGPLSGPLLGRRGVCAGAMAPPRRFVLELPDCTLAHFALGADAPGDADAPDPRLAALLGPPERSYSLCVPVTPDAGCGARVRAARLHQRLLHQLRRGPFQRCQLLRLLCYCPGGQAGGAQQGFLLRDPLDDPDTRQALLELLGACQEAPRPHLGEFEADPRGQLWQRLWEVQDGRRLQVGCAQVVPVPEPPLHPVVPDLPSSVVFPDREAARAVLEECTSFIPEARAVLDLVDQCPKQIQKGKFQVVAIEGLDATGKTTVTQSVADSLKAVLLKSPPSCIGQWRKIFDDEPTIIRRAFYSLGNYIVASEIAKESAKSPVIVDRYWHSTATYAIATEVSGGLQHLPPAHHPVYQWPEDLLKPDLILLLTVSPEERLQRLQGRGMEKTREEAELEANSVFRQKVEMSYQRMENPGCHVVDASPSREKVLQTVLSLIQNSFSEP
UniProt Q8TB03, sequence (Q8TB03 whole entry, looked up): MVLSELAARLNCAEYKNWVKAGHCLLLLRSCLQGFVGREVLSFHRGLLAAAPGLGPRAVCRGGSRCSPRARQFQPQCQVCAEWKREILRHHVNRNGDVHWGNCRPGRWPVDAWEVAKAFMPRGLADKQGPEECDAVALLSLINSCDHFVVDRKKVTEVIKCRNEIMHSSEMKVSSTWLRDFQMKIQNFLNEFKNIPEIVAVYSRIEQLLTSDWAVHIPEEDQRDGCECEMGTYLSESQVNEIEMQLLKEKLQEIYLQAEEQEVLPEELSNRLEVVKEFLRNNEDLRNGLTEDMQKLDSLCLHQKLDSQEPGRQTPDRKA
UniProt Q16850, sequence (Q16850 whole entry, looked up): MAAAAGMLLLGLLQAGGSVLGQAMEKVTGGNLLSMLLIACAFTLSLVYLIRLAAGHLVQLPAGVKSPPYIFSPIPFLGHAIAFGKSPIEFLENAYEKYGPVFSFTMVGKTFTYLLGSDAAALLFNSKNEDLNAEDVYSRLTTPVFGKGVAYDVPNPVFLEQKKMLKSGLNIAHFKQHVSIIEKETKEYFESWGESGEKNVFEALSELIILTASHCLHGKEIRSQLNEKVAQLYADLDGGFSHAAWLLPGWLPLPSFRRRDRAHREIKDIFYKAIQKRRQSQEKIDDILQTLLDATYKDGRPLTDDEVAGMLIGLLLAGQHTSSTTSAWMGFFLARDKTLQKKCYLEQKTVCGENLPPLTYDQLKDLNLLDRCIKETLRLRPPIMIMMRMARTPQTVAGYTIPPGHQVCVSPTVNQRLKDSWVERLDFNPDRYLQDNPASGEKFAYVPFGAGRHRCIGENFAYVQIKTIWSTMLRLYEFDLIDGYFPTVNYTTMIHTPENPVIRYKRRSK

Target | log2 fold change
CIP2A (UniProt Q8TCG1) | 0 (inactive)
DOCK8 (UniProt Q8NF50) | 0.004 (inactive)
COQ9 (UniProt O75208) | -0.024 (inactive)
CKS1B (UniProt P61024) | -0.059 (inactive)
CXXC1 isoform 2 (UniProt Q9P0U4) | 0.004 (inactive)
CXorf38 (UniProt Q8TB03) | -0.002 (inactive)
DDX54 isoform 2 (UniProt Q8TDD1) | -0.054 (inactive)
CSNK2A1 (UniProt P68400) | -0.078 (inactive)
DMAC2L (UniProt Q99766) | 0.008 (inactive)
DCP2 (UniProt Q8IU60) | -0.043 (inactive)
CYP51A1 (UniProt Q16850) | -0.093 (inactive)
CMPK2 (UniProt Q5EBM0) | 0.009 (inactive)
